The values that follow come from ChEMBL document CHEMBL4888484, “Replenishing the malaria drug discovery pipeline: Screening and hit evaluation of the MMV Hit Generation Library 1 (HGL1) against asexual blood stage Plasmodium falciparum ,using a nano luciferase reporter read-out” (2022).

Screen size: about 150,000 compounds; about 540 (0.36%) showed an effect of 50% or more. Shown is part of a subset that was picked to be rich in strong results.

The subject of this experiment is Plasmodium falciparum. Briefly: Primary screen in NF54 nanoGlo assay, in single point, at 2uM, 72h; a lower Z score goes with more inhibition. Format: functional, Erythrocyte. The settings on record: timepoint 72 hour.
For the compound `Cn1cccc1CCC(=O)NCCc1noc(C2CC2)n1`, the “% Inhibition” value is -5% and the Z score is listed as 0.69.
As for `CC1=CN(c2ccc(Br)cc2)C(=O)N(c2ccccc2)N=C1C`, the “% Inhibition” value is listed as -45% and the Z score was determined as 5.24.
As to `Cc1nnc(-c2ccc3ccn(CC(=O)Nc4ccc(F)c(Cl)c4)c3c2)o1`, the “% Inhibition” value came to 85% and the Z score is listed as -10.55.
In the case of `CCc1nsc(N2CC(C)N(CC#N)C(C)C2)n1` (configuration not stated), the “% Inhibition” value is -3% and the Z score was 0.45.
For `O=C(NCCn1c(=O)[nH]c2ccsc2c1=O)c1ccccc1Cl` the same measures were -10% and 1.7.
On to `N#Cc1nc(C2CC2)oc1N1CCN(C(=O)CCc2ccco2)CC1`, for which the “% Inhibition” value is -7% and the Z score was 1.41.
For `CC1CC(C(=O)N2CCN(C(=O)Cc3c[nH]c4ccccc34)CC2)C1` (configuration not stated) the same measures were -3% and 0.48.
`CCC[N+]1(CC#C[C@@](O)(c2ccccc2)C(C)(CC)CC)CCCCC1`: the “% Inhibition” value amounted to 54% and the Z score is -8.65.
With `O=C(Nc1[nH]c(=O)ncc1F)c1cccc2ccccc12`, the “% Inhibition” value came to 85% and the Z score was -7.83.
Regarding `Cc1cccc(NC(=O)C2C(=O)N[C@]34CCCCC3C2c2ccccc2O4)c1` (some centres not stated), the “% Inhibition” value is reported as 2% and the Z score amounted to -0.27.
Turning to `Cc1cccc(C(=O)Nc2nc3cc4sc(NC(=O)c5cccc(C)c5)nc4cc3s2)c1`, the “% Inhibition” value was 64% and the Z score was 0.77.
Regarding `CCC(=O)N1c2ncnn2C(c2ccc(C)cc2)CC1c1ccccc1` (configuration not stated), the “% Inhibition” value is on record as 3% and the Z score is -0.41.
For `O=C(Nc1ccccc1F)C1CCN(c2cc(C3CC3)ncn2)CC1`, the “% Inhibition” value was found to be -16% and the Z score is 3.11.
On to `Cc1ccc(CS(=O)(=O)N2CCC3CCN(C)CC32)c(F)c1` (configuration not stated), for which the “% Inhibition” value is reported as -7% and the Z score is given as 1.13.
In the case of `CC(NCCn1cccn1)C(=O)N1c2ccccc2CC1C` (configuration not stated), the “% Inhibition” value amounted to 62% and the Z score is recorded as 1.55.
`CC1CC(N2CCCC(n3cnc4ccccc43)C2)CN1C` (configuration not stated): the “% Inhibition” value is -5% and the Z score worked out at 0.43.
For `OCCn1nc(Cc2cccs2)nc1CCN1CCCCCCC1`, the “% Inhibition” value is on record as -16% and the Z score was 2.13.
In the case of `CC1(C)CO[C@@H](CC(=O)N2CCOC3(CCS(=O)(=O)CC3)C2)C1`, the “% Inhibition” value is 0% and the Z score stood at 0.06.
For `O=S1(=O)NC[C@H](O)CNC[C@@]2(COc3cc(-c4ccccc4)ccc31)C[C@@H](O)[C@@H](O)C2` the same measures were -14% and 1.78.
As for `CC(C)[C@H]1CN(C)CCN1Cc1ccc2cc(O)ccc2c1`, the “% Inhibition” value was -17% and the Z score is recorded as 2.23.
Take `CCc1nccc(-c2c(-c3ccccc3)ncn2CCN2CCOCC2)n1`: the “% Inhibition” value is given as -6% and the Z score is given as 0.83.
In the case of `COc1ccccc1N(Cc1ccccc1)C1=NC(=[N+](Cc2ccccc2)c2ccccc2OC)c2ccccc21`, the “% Inhibition” value was 73% and the Z score is -6.15.
As to `Cn1c(C(=O)Nc2cc(F)ccc2NC(=O)c2ccccn2)cc(Cl)c1Cl`, the “% Inhibition” value was -27% and the Z score amounted to 2.71.
On to `COc1ccnc(-c2ccc(F)c3cccnc23)c1`, for which the “% Inhibition” value is -4% and the Z score is 0.58.
For `COc1cc(CNCCCN2CCOCC2)ccc1OCc1ccc(Cl)cc1` the same measures were 50% and -4.4.
Regarding `Cc1cnc([C@H](C)N2CCC(S(=O)(=O)N3CCCC3)CC2)o1`, the “% Inhibition” value is -14% and the Z score stood at 2.67.
`CS(=O)(=O)N1CCN(S(=O)(=O)N2CCN(c3ccccc3Cl)CC2)CC1`: the “% Inhibition” value turned out to be 5% and the Z score is listed as -0.74.
As to `COc1cccc(CN2C(=O)N[C@@](C)(C3CCN(C(=O)c4cccnc4OC)CC3)C2=O)c1OC`, the “% Inhibition” value was 8% and the Z score is recorded as -1.05.
On to `Nc1nc(C2CC(N)C2)cc(N2CCC(Oc3ccccc3Cl)CC2)n1` (configuration not stated), for which the “% Inhibition” value worked out at 50% and the Z score was -7.79.
Regarding `CN(CCCn1ccnc1)C(=O)c1ccnc(N(C)C)c1`, the “% Inhibition” value is recorded as -12% and the Z score was found to be 1.13.
In the case of `C[C@H](NS(=O)(=O)c1cccc2nsnc12)c1nncn1C`, the “% Inhibition” value is -8% and the Z score is recorded as 1.65.
As for `CCC(C)(CC)[C@@](O)(C#CC[N+]1(Cc2ccccc2)CCCCC1)c1ccccc1`, the “% Inhibition” value is given as 38% and the Z score is given as -1.99.
Consider `NC(=O)C[C@H]1CCN(c2nc(-c3ccccn3)nc3c2CCC3)C1`, for which the “% Inhibition” value is listed as -8% and the Z score came out at 1.56.
In the case of `CCc1nn(C)c(OC)c1CNC(=O)N[C@@H]1Cc2ccccc2[C@H]1O`, the “% Inhibition” value is recorded as -13% and the Z score is listed as 1.27.
On to `Cc1cccc(OCC(O)CNC2C3CCCOC3C2(C)C)c1` (configuration not stated), for which the “% Inhibition” value stood at -10% and the Z score was 0.93.
Turning to `O[C@@H](Cc1ccc2ccccc2n1)c1ccccc1`, the “% Inhibition” value is listed as 33% and the Z score worked out at 0.78.
Turning to `COc1ccc(CCNC(=O)c2cc3c(=O)[nH]c(C)cn3n2)cc1OC`, the “% Inhibition” value is given as 61% and the Z score is on record as -7.83.
For `Cc1ccccc1N1CCN(C(=O)CC[C@@H]2CN(Cc3ccccn3)CC[C@@H]2N2CCOCC2)CC1` the same measures were 2% and -0.27.
As to `O=C(Nc1ccc(-c2c3ccccc3c(-c3ccc(NC(=O)c4cccc5ccccc45)cc3)c3ccccc23)cc1)c1cccc2ccccc12`, the “% Inhibition” value was -8% and the Z score was 1.08.
As for `c1ccc(C2=NN(c3ccc(-c4cc(-c5ccccc5)[n+](-c5ccccc5)c(-c5ccccc5)c4)cc3)[C@H](c3ccccc3)C2)cc1`, the “% Inhibition” value was determined as 91% and the Z score is on record as -14.02.
On to `CCc1nnc2c(S(=O)(=O)N(Cc3cccc(Cl)c3)c3ccccc3)cccn12`, for which the “% Inhibition” value was -17% and the Z score was 2.2.
With `COCCCn1c(NS(=O)(=O)c2ccccc2)c(S(=O)(=O)c2ccc(C)cc2)c2nc3ccccc3nc21`, the “% Inhibition” value turned out to be 43% and the Z score is listed as -9.12.
As for `COc1ccc(CCc2nc(NC(=O)[C@H]3CC(=O)N(C)C3)n[nH]2)cc1OC`, the “% Inhibition” value was 15% and the Z score was -2.27.
Regarding `COCc1ncc(C)n1CC1CN(C(=O)CCc2ccccc2)C1`, the “% Inhibition” value stood at -10% and the Z score is 1.37.
For `CC1([C@@](O)(C#CC[N+]2(C)CCCCC2)c2ccccc2)CCCC1` the same measures were 60% and -9.64.
Consider `O=C(O)[C@H]1CCN(C(=O)Cn2c(COc3ccccc3)nc3ccccc32)C1`, for which the “% Inhibition” value was -10% and the Z score came out at 0.93.
For `CCc1cc(C(=O)N2CCN(C/C=C/c3ccccc3)CC2)cc(=O)[nH]1`, the “% Inhibition” value is 0% and the Z score came to 0.04.
For the compound `CC(C)c1cnc(NCCCC[C@H]2CCCO2)nc1`, the “% Inhibition” value turned out to be 48% and the Z score is recorded as 0.41.
For the compound `COC(=O)[C@H](CN)Oc1ccc(F)cc1`, the “% Inhibition” value was 2% and the Z score is -0.27.
In the case of `Cc1ccc2[nH]c(-c3cc4n(n3)CCN(C(=O)N3CCN(C)CC3)C4)nc2c1`, the “% Inhibition” value was -6% and the Z score is on record as 0.7.
For the compound `O=C(NCCCOCC(F)(F)F)NC1CCCC2OCCC12` (configuration not stated), the “% Inhibition” value is recorded as -14% and the Z score is listed as 1.44.
For `COc1ccc(CC(=O)N[C@H]2CCOC2)cc1OC` the same measures were -1% and 0.14.
As for `O=S(=O)(CCO)c1ccc(NCc2ccc(Cl)s2)cc1`, the “% Inhibition” value is -5% and the Z score came to 0.74.
For `CCn1cc(CN2CC[C@H]3C(=O)NCCCCCCN(Cc4ccncc4)[C@@H]3C2)c(C)n1` the same measures were 2% and -0.2.
In the case of `Cc1cc(N)n(-c2ccc(-c3noc(-c4cc(C(C)C)on4)n3)cc2)n1`, the “% Inhibition” value is on record as 15% and the Z score amounted to -3.24.
Consider `CC(C)c1nccn1CCC(=O)N1CC[C@H](N)C1`, for which the “% Inhibition” value is given as 6% and the Z score worked out at -0.94.

A word on the % Inhibition: it is the change of the read-out against control, counted positive when it falls.
